Assay outcomes (PubChem)
Compounds with a hit are over-represented: about 1.3% of the library has one in this group of screens.
pAkt inh: Akt phosphorylation inhibition; actives 0.32% (n = 360,000); activity change, % for hits at 50 µM; AID 651550; Neuro2A IGF-stimulated pAkt S473 HTRF, 20 min; stronger effect = lower value; in the data active = activity change below about -80%; inconclusive = mostly about -51% to -80%
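Neuro2A cells in DMEM with 0.5% FBS, overnight at 37 deg C, given compound at single 50 µM final, then IGF (6 nM final) for 20 min at 37 deg C. Lysed; phospho-Akt Ser473 by HTRF after 24 h, 665/615 ratio.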
Six1-Eya2 inh: blocks human Six1 binding to Eya2; actives 0.56% (n = 360,000); AID 651725; AlphaScreen GST-Six1/His-Eya2 binding, biochemical; stronger effect = lower value; Q15475+O00167; activity change, % (test concentration not listed)
Target sequence (O00167 whole entry, looked up): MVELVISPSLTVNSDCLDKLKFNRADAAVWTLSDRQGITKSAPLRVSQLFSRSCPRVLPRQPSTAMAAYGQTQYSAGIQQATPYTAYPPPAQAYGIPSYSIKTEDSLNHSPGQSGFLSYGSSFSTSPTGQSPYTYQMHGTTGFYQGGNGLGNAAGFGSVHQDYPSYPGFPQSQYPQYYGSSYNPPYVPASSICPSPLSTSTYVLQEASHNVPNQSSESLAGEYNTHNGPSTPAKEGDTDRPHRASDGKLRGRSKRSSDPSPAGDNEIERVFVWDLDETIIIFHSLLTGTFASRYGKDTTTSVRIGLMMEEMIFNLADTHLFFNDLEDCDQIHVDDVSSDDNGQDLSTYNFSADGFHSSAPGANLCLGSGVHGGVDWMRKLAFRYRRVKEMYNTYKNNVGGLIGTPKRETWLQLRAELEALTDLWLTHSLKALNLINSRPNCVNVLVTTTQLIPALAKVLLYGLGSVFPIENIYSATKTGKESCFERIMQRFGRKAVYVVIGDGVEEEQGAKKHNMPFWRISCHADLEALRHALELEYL
Target sequence (Q15475 whole entry, looked up): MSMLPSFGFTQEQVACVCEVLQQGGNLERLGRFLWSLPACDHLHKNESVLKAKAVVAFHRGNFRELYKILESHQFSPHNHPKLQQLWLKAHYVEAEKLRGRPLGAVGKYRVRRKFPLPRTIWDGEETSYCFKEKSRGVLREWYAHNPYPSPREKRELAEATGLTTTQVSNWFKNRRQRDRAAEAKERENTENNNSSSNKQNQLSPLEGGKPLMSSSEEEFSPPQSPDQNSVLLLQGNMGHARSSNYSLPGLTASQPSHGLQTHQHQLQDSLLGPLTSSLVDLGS
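GST-Six1 + His-Eya2 (5X stock: 250/500 nM); Tris pH 8.0, 300 mM NaCl, 0.05% BSA, 0.02% Tween 20; GSH donor/Ni acceptor beads; 1 h 37 °C dark; AlphaScreen readout.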
CCT modulator: changes cytosolic chaperonin activity | purified chaperonin ATPase assay, HTRF ADP detection, 30 min | activity change, % (concentration not given with the values), hits read low | actives 0.3% (n = 360,000) | AID 651819; in the data active = activity change below about -30%
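ATPase activity: ADP formed was measured by HTRF Transcreener (665/615 nm ratio) after 30 min at 37 deg C with 10 uM ATP. Compounds screened at one 76 uM concentration against 40 or 20 nM TRiC in Tris pH 7.4/KCl/MgCl2/DTT buffer.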
CtBP-E1A blk: CtBP/E1A binding inhibition | activity change, % (concentration not given with the values) | AlphaScreen GST-E1A/His-CtBP binding, 1536-well; stronger effect = lower value | actives 0.49% (n = 340,000)
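Steps: dispense buffer (Tris pH 8.0, NaCl 300 mM, TCEP 1 mM, BSA, Tween 20); add 5X protein mix (GST-E1A, His-CtBP, 125 nM each); pin 23 nL compound; 2 h at 37 °C, dark; add 5X beads (50 ug/mL); 1 h; read.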
Hits are given with their value; i = inactive; ? = inconclusive; nt = not tested or not shown. Cut-off read from the data, not from the text of the source, unless noted: active = activity change below about -65%; inconclusive = mostly about -30% to -63%; inactive = weaker than that.

SMILES	pAkt inh	Six1-Eya2 inh	CCT modulator	CtBP-E1A blk
Cc1ccc(S(=O)(=O)NN=Cc2ccco2)cc1	i	i	i	i
CCCc1cc(N2CCN(C(=O)c3ccco3)CC2)n2c(nc3ccccc32)c1C#N	i	?	i	-67.4
COc1ccc(C(=O)Nc2nc3ccccc3[nH]2)cc1OC	i	i	i	i
COc1ccc(Cl)cc1-c1nc(SCC(=O)NC2CC2)n[nH]1	i	i	i	i
NNC(=O)COc1cccc2cccnc12	i	i	i	i
Cc1cccc(C)c1NC(=S)N(CCN(C)C)C(C)c1ccccn1 (stereo not given)	i	-83	i	-72
O=C(NCc1nnc(SCc2ccccc2)n1-c1ccccc1)C12CC3CC(CC(C3)C1)C2	i	i	i	i
O=C(CS(=O)(=O)c1ccc(Cl)cc1)N1CCN(c2ccccc2)CC1	i	i	i	i
CN(C)c1ccc(CN2CCC(C(=O)NC(c3ccc(F)cc3)c3ccc4ccccc4n3)CC2)cc1 (stereo not given)	i	-65.7	i	?
COc1cc(OC)c(C(=O)CCC(=O)O)cc1OC	i	i	-31.0	i
O=S(=O)(Nc1cccc(-c2cn3cccnc3n2)c1)c1ccc(F)cc1	i	-66.7	i	i
Cc1nc(C(=O)Nc2cc(F)cc(Cl)c2)sc1C1(C)CC(c2ccccc2)=NO1 (stereo not given)	i	i	i	i
CC(=O)c1cc(C#N)c(N2CCCC2)nc1C	i	i	i	i
Cc1nc2ccc(C(=O)N/N=C/c3cc([N+](=O)[O-])ccc3O)cc2[nH]1	i	-92	i	-92
O=C(Nc1nc2ccccc2s1)c1cnccn1	i	i	i	i
CN1CCc2c(sc3c2C(=O)NC(c2ccccc2)N3)C1 (stereo not given)	i	i	i	i
Cc1cc(NC(=O)/C=C/c2ccco2)ccc1NC(=O)c1ccccc1	i	i	i	i
Cc1ccc(/C=N/n2c(-c3ccccn3)n[nH]c2=S)o1	i	i	i	nt
Cc1ccc(C(c2cc(Cl)c3cccnc3c2O)N2CCN(C)CC2)cc1 (stereo not given)	i	?	i	-85.0
CCOC(=O)C1(C)CCCCCN1C(=O)c1ccccc1F (stereo not given)	i	i	i	i
Oc1cccc(NC(=S)N=Nc2c(O)[nH]c3ccccc23)c1	i	?	i	-68.5
O=C(Cc1c(F)c(F)c(F)c(F)c1F)Nc1nc(-c2ccccc2)cs1	i	i	i	i
Cn1c2nc(=O)n(-c3ccccc3)c(=O)c-2nc2c1CCCC2	i	i	i	i
Cc1ccc(C)c(N=Nc2ccc(O)c3ncccc23)c1	i	?	i	?
Oc1ccccc1/C=N/NC(=S)NC1CC2C=CC1C2 (stereo not given)	i	-82	i	-86
SMILES	pAkt inh	Six1-Eya2 inh	CCT modulator	CtBP-E1A blk
N#Cc1c(SCC(=O)Nc2ccc(C(F)(F)F)cc2)sc2c(O)cc(=O)[nH]c12	i	i	i	i
COc1ccc(S(=O)(=O)Cc2ccc(C(=O)NC3CCCCC3)o2)cc1	i	i	i	nt
O=C(Cc1ccc(NC(=O)C2CCN(C(=O)C3CC3)CC2)cc1)Nc1cccc(C(=O)N2CCCC2)c1	i	i	i	i
CN1c2ccc([N+](=O)[O-])cc2N(C)C1(C)c1ccccc1 (stereo not given)	i	-76.5	i	-79.7
CC1CCCC(C)N1NC(=O)c1ccc(Cl)c(S(N)(=O)=O)c1 (stereo not given)	i	i	i	i
NC(=O)C1(C(N)=O)OC1c1ccc(Cl)c(Cl)c1 (stereo not given)	i	i	-57.0	nt
O=C(CN1C(=O)CCSc2ccccc21)NC1CCCCC1	nt	i	-36	nt
N#Cc1ccc(NC(=O)COc2ccc(-n3cnnn3)cc2)cc1	i	i	i	i
CCCCn1c(N)c(N(CC(C)C)C(=O)C2CCN(c3ncnc4sc(C)c(C)c34)CC2)c(=O)[nH]c1=O	i	i	i	i
CCN(C(=O)c1c(C)noc1C)c1c(N)n(Cc2ccccc2)c(=O)[nH]c1=O	i	i	i	i
O=C1C(=C(c2ccccc2)c2ccccc2)Nc2ccccc21	nt	-70.3	i	?
Cc1[nH]c(=O)[nH]c(=O)c1/C=N/NC(=O)[C@H](C)N	i	-66	i	i
O=C(Oc1cccc2cccnc12)c1ccc(Br)o1	i	i	i	i
Cc1cc(S(=O)(=O)N2CCCC(N(C)CCc3ccccn3)C2)c(C)cc1Cl (stereo not given)	nt	i	-75.1	nt
O=C(O)c1ccc(N2CCc3ccccc32)c([N+](=O)[O-])c1	i	i	i	i
CN(C)CCN(C)C1CN(Cc2ccccc2)S(=O)(=O)C1 (stereo not given)	i	i	i	i
CN1CCc2c(sc3c2C(=O)NC(c2ccccn2)N3)C1 (stereo not given)	i	-66.8	i	?
Cc1ccc(Nc2c(-c3ccccc3)nc3cnccn23)cc1	i	i	i	i
COc1ccc(CC(=O)Nc2ccc(-c3nnc(-c4ccccc4)o3)cc2)cc1OC	-118%	i	i	i
COc1ccc(S(=O)(=O)N2CCCCCC2)cc1NC(=O)Cc1n[nH]c(=O)c2ccccc12	i	i	i	i
COc1ccc(N(CC(=O)Nc2cc(Cl)ccc2OC)S(=O)(=O)c2c(C)[nH]c(=O)[nH]c2=O)cc1	i	-90.4	i	-94.6
Cc1cc(F)ccc1S(=O)(=O)NCC(c1cccnc1)N1CCc2ccccc21 (stereo not given)	nt	i	i	nt
C=CCOC(=O)C1CC=CCC1C(=O)Oc1ccc(F)cc1F (stereo not given)	-80.3%	i	i	i
CCN(Cc1ccccc1)C(=O)c1c(-c2ccccc2Cl)noc1C	i	i	i	i
COC(=O)CCC(NC(=O)c1cc(C)oc1C)C(=O)OC (stereo not given)	-104.7%	i	i	i
SMILES	pAkt inh	Six1-Eya2 inh	CCT modulator	CtBP-E1A blk
COc1ccc(N(CC(=O)Nc2cc(C)ccc2C)S(=O)(=O)c2c(C)[nH]c(=O)[nH]c2=O)cc1	i	i	i	i
COCCCNC(=O)CSc1nc2ccccc2c(=O)n1CCCN1CCCCC1	i	i	i	nt
Oc1ccccc1C=NNC(=S)NC1CC2C=CC1C2 (stereo not given)	i	-77	i	?
CN(O)/C=c1/ccc2c(n1)C(=O)C=CC=2	i	-93	i	-96
Cc1[nH]c(=O)[nH]c(=O)c1Cc1cccc2ccccc12	i	i	-37.3	i
O=C(CC(c1ccco1)C1CCCCC1=O)c1ccco1 (stereo not given)	i	i	-37.9	i
COCCNC(=O)C1(C)CCN(Cc2ccc(C(C)C)cc2)C1 (stereo not given)	i	i	i	i
COc1cccc(/C=N/N2C(=O)CSC2=S)c1O	i	-90	i	i
NC(=O)C1CCN(CCS(=O)(=O)c2ccc(Cl)cc2)CC1	i	i	i	nt
